# High-throughput results deposited in PubChem by National Center for Advancing Translational Sciences (NCATS).
# A selection: hits, their analogues and other compounds. The true share with any hit is near 5.7%.
# PI4K2A inh = qHTS for small molecular inhibitors of PI4K2A. 420,000 tested, 0.13% active. purified PI4K2A, ADP-Glo luminescence, 1 h; hits give low values. activity change, negative = inhibition, % at 76.9 µM; in the data active = activity change below about -50%; inconclusive = mostly about -30% to -49%;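 note: -100% = wells without enzyme as full effect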
# Target sequence (Q9BTU6 whole entry, looked up): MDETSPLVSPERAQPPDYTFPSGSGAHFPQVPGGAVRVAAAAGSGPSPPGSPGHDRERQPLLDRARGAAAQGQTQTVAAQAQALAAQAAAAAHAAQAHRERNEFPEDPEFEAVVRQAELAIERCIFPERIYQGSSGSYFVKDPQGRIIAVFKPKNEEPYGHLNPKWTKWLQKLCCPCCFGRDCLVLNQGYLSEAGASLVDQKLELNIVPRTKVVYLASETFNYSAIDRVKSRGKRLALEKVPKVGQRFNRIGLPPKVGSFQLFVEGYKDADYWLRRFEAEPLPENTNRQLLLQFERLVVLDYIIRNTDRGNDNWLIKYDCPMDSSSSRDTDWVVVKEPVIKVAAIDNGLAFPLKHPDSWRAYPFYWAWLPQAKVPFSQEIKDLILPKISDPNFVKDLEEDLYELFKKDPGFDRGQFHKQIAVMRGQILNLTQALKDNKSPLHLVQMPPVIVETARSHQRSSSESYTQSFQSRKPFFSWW
#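 ADP-Glo luminescence measured ADP generated by PI4K2A enzyme (4 ug/mL before mixing) with 1.2 mM PI substrate (pre-mix) and 300 microM ATP (pre-mix). Tris pH7.5 buffer with MgCl2, Triton X-100; 1 h reaction at ambient temperature.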
# KB-V1 MDR tox = qHTS assay for MDR1-selective chemotherapeutics: Primary screen using the drug-selected MDR subline cells KB-V1 | KB-V1 MDR cells viability, CellTiter-Glo, 72 h | Potency, µM (titrated, usually from 46.1 µM), usual class: cytotoxic | 400,000 tested, 3.4% active | AID 1347076, 2019; note: potency is the fitted concentration of half-maximal effect; nearly all actives have a fitted effect of over 60% in size
#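 Compound-treated KB-V1 multidrug-resistant cells, 72 h, 37 degrees C; viability by CellTiter-Glo. Fitted qHTS curves give the values.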
# A549 viability = Nrf2 qHTS screen for inhibitors: counterscreen for cytotoxicity. A549 ARE-Fluc cells, CellTiter-Fluor viability, 18-24 h. Potency, µM (highest dose often 46 µM), without a hit: top-dose activity change, negative = cytotoxicity, most hits filed as inhibitors. 390,000 tested, 0.16% active. AID 504648, 2011; note: potency is the fitted concentration of half-maximal effect
#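 Cytotoxicity counterscreen: CellTiter-Fluor fluorescence was measured in A549 ARE_Fluc cells after 18-24 h of compound exposure in a concentration series. The subsequent BugLite luminescent read reports ARE-luciferase activity.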
# Nrf2 inh = Nrf2 qHTS screen for inhibitors. A549 ARE-Fluc reporter, luciferase luminescence, 18-24 h. Potency, µM (top dose mostly 46 µM), inactives show top-dose activity change, negative = inhibition, usual class: inhibitors. 360,000 tested, 2.1% active; note: potency is the fitted concentration of half-maximal effect; nearly all actives have a fitted effect of over 60% in size
#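 In this cell-based qHTS, ARE-driven firefly luciferase in A549 cells reports Nrf2 activity; the luminescent signal after BugLite lysis is the measured value, with a prior CellTiter-Fluor read for cell health.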
# Giardia kill = Small Molecules that selectively kill Giardia lamblia: qHTS; Giardia lamblia trophozoite viability; activity change, % at 7.66 µM, hits read low; 340,000 tested, 0.15% active; in the data active = activity change below about -80%; inconclusive = between about -30% and that limit;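 note: parasites exposed to compound for two days anaerobically before the ATP read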
#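 Trophozoite viability was measured as ATP-dependent luminescence, read 15-30 min after reagent addition. Before that, parasites at 100 cells/well were exposed to compounds for 48 h, anaerobically, at 37 deg C.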
# KB-3-1 cytotox = qHTS assay for MDR1-selective chemotherapeutics: Primary screen using the parental adenocarcinoma cell KB-3-1; 400,000 tested, 1.4% active; Potency, µM (top dose mostly 46.1 µM), usual class: cytotoxic; KB-3-1 viability, CellTiter-Glo ATP luminescence, 72 h; note: potency is the fitted concentration of half-maximal effect; nearly all actives have a fitted effect of over 60% in size
#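 KB-3-1 cells, DMEM (no phenol red) + 10% FBS; compound by pin transfer, 72 h, 37 °C. Readout: CellTiter-Glo luminescence after 10 min. Data normalized, curve-fitted.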
# * = called active by the depositor; i = inactive; u = inconclusive; x = no result given; [ ] = another dose, or the depositor's remark. Unless noted, calls come from the whole dose curve; as a rule, active = well fitted curve in the direction sought with a large enough effect; inconclusive = small, poorly fitted or top-dose-only effect, or another doubt; inactive = no such curve, though single readings can be large; an effect the other way counts as inactive or inconclusive. Unless noted, % is set by controls: 0 for no effect and ±100 for the full control effect.
SMILES,PI4K2A inh,KB-V1 MDR tox,A549 viability,Nrf2 inh,Giardia kill,KB-3-1 cytotox
CCCc1cc(=O)oc2cc3oc(C)c(C)c3cc12,9,15µM*,10%,-9%,-14,i
CN(C(=O)CSc1nc2c(c(=O)[nH]1)CCCC2)C1CCCCC1,2,16µM*,0%,x,7,i
N#Cc1c(N2CCOCC2)nsc1-c1ccccc1,0,u,-4%,u,-8,10µM*
O=C(COc1cccc2ccccc12)N/N=C/c1ccccc1OCc1ccc(C(=O)O)cc1,2,i,-2%,-6%,-13,i
Cc1ncsc1C(=O)Nc1nc2c(s1)CCCC2,-27,13µM*,-11%,u,-23,16µM*
COC(=O)C(C[N+](=O)[O-])C1=C(O)CC(C)(C)CC1=O (centres undefined),-6,x,x,x,x,x
Cc1ccccc1-n1c(SCC(=O)N/N=C/c2c(C)nn(-c3ccccc3)c2C)nc2ccccc2c1=O,-2,5.8µM*,u,u,1,i
Cc1nc(C(C)Nc2ncnc3ccc(-c4ccc5c(c4)OCO5)cc23)cs1 (centres undefined),x,x,-2%,-12%,x,x
O=C(Cn1cc(SCc2ccccc2F)c2ccccc21)N1CCCCCC1,1,x,-3%,u,x,x
CCOC(=O)N1CCC(N2CCN(c3cc(C)ccc3C)CC2)CC1,1,23µM*,-15%,u,-10,i
Cc1ccc(-n2nnnc2-c2cnc(-c3cccnc3)nc2C(F)(F)F)cc1,3,21µM*,-25%,u,1,u
Cc1cccc(NC(=O)C2(C)CC3c4ccccc4C2c2ccccc23)c1C (centres undefined),10,7.3µM*,0%,u,6,u
CC(=O)Nc1nonc1-c1nc2ccccc2n1Cc1ccccc1,3,16µM*,1%,u,6,15µM*
CN(c1ccc(C(=O)N2CCCCCC2)cc1)S(=O)(=O)c1ccc(Cl)cc1,0,23µM*,-9%,23µM*,-5,i
Cc1nc(N2CCN(C(=O)c3ccco3)CC2)c2oc3ccccc3c2n1,-11,u,-13%,21µM*,-21,12µM*
O=C(Nc1ccccc1C(=O)Nc1nnc(C(F)(F)F)s1)c1ccccc1Cl,7,u,16µM*,6.5µM*,-8,21µM*
CN(C(=O)c1cccc(NC(=O)Cc2cccc(NC(=O)C3CCCN(C(=O)C4CCCC4)C3)c2)c1)C1CCC1 (centres undefined),-1,i,-3%,u,4,i
CCNC(=O)c1c(NC(=O)c2nc(SC)ncc2Cl)sc2c1CCCC2,x,i,x,x,x,u
CCOC(=O)N1CCC(NS(=O)(=O)c2ccc(NC(C)=O)c(Cl)c2)CC1,-3,u,1%,12µM*,12,u
C[C@@H]1CCCN1c1cccc2c1S(=O)(=O)N(C1CC1)CCCO2,-1,x,x,x,x,x
CC(=O)Nc1cccc(-c2cc(C(C)=O)c3n(c2=O)CCC3)c1,-3,x,x,x,x,x
Cc1cc(C)c2c(/C=C/c3ccc(N(C)C)cc3)ccnc2c1,x,u,x,x,x,i
Cc1nc2sc3c(NCc4ccco4)ncnc3c2c2c1COC(C)(C)C2,-15,18µM*,-13%,u,-2,u
O=C(OCCN1C(=O)c2cccc3c(N4CCOCC4)ccc(c23)C1=O)c1ccc(Cl)cc1Cl,-4,u,u,u,6,u
Cc1ccc(NC(=O)C2CC3CCC2C3)cc1 (centres undefined),-3,x,x,x,x,x
O=C(COC(=O)c1ccc(S(=O)(=O)N2CCCC2)cc1)Nc1cccc(Br)c1,-4,i,0%,-24%,4,i
Cc1cccc(NC(=O)[C@H](Cc2c[nH]c3ccccc23)NC(=O)[C@@H]2Cc3ccccc3CN2)c1,4,i,2%,u,5,5.8µM*
